USP1-UAF1 inh – Inhibitors of USP1/UAF1: Primary Screen; Potency, µM (highest dose often 57.1 µM), without a hit: top-dose activity change, negative = inhibition, hits mostly inhibitors; AID 743255, 2014; 390,000 compounds, 0.23% hits; recombinant USP1/UAF1, Ub-Rhodamine cleavage fluorescence; Ubiquitin carboxyl-terminal hydrolase 1 (Homo sapiens), O94782; note: % is set by controls: 0 for no effect and ±100 for the full control effect; nearly all actives have a fitted effect of over 60% in size
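USP1/UAF1 complex (1 nM) preincubated 15 min at room temperature with compound, then Ub-Rho substrate (150 nM final) added. Kinetic fluorescence at 480/540 nm over 6 reads at 60 s intervals; 50 mM HEPES pH 7.8, 0.5 mM EDTA, 0.1 mg/ml BSA, 1 mM TCEP, 0.01% Tween-20.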
EPAC1 antag – qHTS for Antagonist of cAMP-regulated guanine nucleotide exchange factor 3 (EPAC1): primary screen. Potency, µM (titrated, usually from 115 µM), inactives show top-dose activity change, negative = inhibition, actives largely listed as inhibitors. EPAC1 GEF assay, Rap1b-BODIPY-GDP exchange fluorescence. 360,000 compounds, 0.14% hits. AID 720709, 2013. Rap guanine nucleotide exchange factor 3 (Homo sapiens), O95398;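 note: plate controls were vehicle for no effect and positive control for full effect; nearly all actives have a fitted effect of over 50% in size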
EPAC2 antag – qHTS for Antagonist of cAMP-regulated guanine nucleotide exchange factor 2 (EPAC2): primary screen; 360,000 compounds, 0.18% hits; AID 720708, 2013; EPAC2 GEF exchange of Rap1B-BODIPY-GDP, fluorescence; Potency, µM (series often up to 114 µM), without a hit: top-dose activity, negative = inhibition, hits mostly inhibitors; note: % is set by controls: 0 for no effect and ±100 for the full control effect; nearly all actives have a fitted effect of over 45% in size
EPAC2 ag – qHTS for Agonist of cAMP-regulated guanine nucleotide exchange factor 4 (EPAC2): primary screen. AID 720711, 2013. 360,000 compounds, 0.079% hits. EPAC2 activation, biochemical qHTS; response scale: 100% = 6.5 mM cAMP response. Rap guanine nucleotide exchange factor 4 (Homo sapiens), Q8WZA2. Potency, µM (highest dose often 154 µM), without a hit: top-dose activation, most hits filed as activators; note: nearly all actives have a fitted effect of over 50% in size
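In this primary screen, activation is scored as increased exchange of BODIPY-GDP from Rap1B by 100 nM EPAC2, with 50 uM GDP as competitor. Signal is normalized to the 6.5 mM cAMP agonist control.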
VDR inhibitor – Inhibitors of the vitamin D receptor (VDR): qHTS; Vitamin D3 receptor (Homo sapiens), P11473; VDR-SRC2-3 peptide fluorescence polarization, 2 h; Potency, µM, without a hit: max response, negative = inhibition, usual class: inhibitors; 400,000 compounds, 0.93% hits; AID 504847, 2011; note: % is set by controls: 0 for no effect and ±100 for the full control effect
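Fluorescence polarization assay of small-molecule disruption of VDR binding to coregulator peptide SRC2-3. Compounds and controls pin-transferred, then read after 2 h incubation at ambient room temperature.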
EPAC1 agonist – qHTS for Agonist of cAMP-regulated guanine nucleotide exchange factor 3 (EPAC1): primary screen | Rap guanine nucleotide exchange factor 3 (Homo sapiens), O95398 | EPAC1 agonist qHTS, biochemical assay; response scale: 100% = response to 6.5 mM cAMP | Potency, µM (highest dose often 154 µM), inactives show at the highest dose activation, most hits filed as activators | 360,000 compounds, 0.073% hits; note: nearly all actives have a fitted effect of over 60% in size
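Read-out is the fluorescence drop as BODIPY-GDP leaves Rap1B (480 nm excitation, 540 nm emission), recorded every 5 minutes over 30 minutes. Reactions held 100 nM EPAC1, 250 nM Rap1B–BODIPY-GDP and 50 uM GDP, with 6.5 mM cAMP setting full activation.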
An asterisk follows results filed as active; ? = inconclusive; . = not tested or not shown; [ ] = dose if it differs, or a comment. This is a sample that favours compounds with a hit; in the whole collection about 1.2% have one here. Calls come from the whole dose curve; as a rule, active = well fitted curve in the direction sought with a large enough effect; inconclusive = small, poorly fitted or top-dose-only effect, or another doubt; inactive = no such curve, though single readings can be large; an effect the other way counts as inactive or inconclusive. Potency is the fitted concentration of half-maximal effect.

SMILES | USP1-UAF1 inh | EPAC1 antag | EPAC2 antag | EPAC2 ag | VDR inhibitor | EPAC1 agonist
CCC(C)n1c(=O)[nH]c(C)c(Br)c1=O (stereo not given) | . | . | . | . | 12% | .
CC(=O)OC1C[C@@]2(C)C(c3ccoc3)C[C@H]3O[C@@]32[C@@]2(C)C(=O)C(O)=C3C(C)(C)C(=O)C=C[C@]3(C)C12 (stereo not given in full) | . | . | . | . | 4µM* | .
O=C1C=C2C(=CCOC2O)O1 (stereo not given) | . | . | . | . | 13µM* | .
CC(C)C1C(=O)O[C@@H]2CCN3CC=C(COC(=O)[C@](C)(O)[C@]1(C)O)[C@H]23 (stereo not given in full) | . | . | . | . | 13% | .
CCOc1ccc(N2C(=O)NC(=O)/C(=C/c3cnc(SC)nc3)C2=O)cc1 | -18% | -6% | -6% | 6% | 40µM* | 0%
O=C1NC(=O)C(=Cc2cc3c(cc2[N+](=O)[O-])OCO3)C(=O)N1 | -4% | 3% | 21% | 2% | 40µM* | -1%
NCCCC[C@H](NC(=O)[C@H](Cc1ccccc1)NC(=O)[C@H](CCCN=C(N)N)NC(=O)[C@@H](N)Cc1ccc(O)cc1)C(N)=O | . | . | . | . | 11% | .
C[C@@H](COc1ccccc1)N(CCCl)Cc1ccccc1 | . | . | . | . | 25µM* | .
Cc1ccccc1O | -7% | -11% | 4% | 1% | 5% | -1%
Cc1cc(C=C2C(=O)NC(=O)NC2=O)c(C)n1-c1ccc2c(c1)OCO2 | -4% | -7% | 11% | -8% | 5% | -49%
O=C1C=C(N2CC2)c2ccccc2C1=O | 7.1µM* | ? | ? | 15% | . | 14%
CCOP(=S)(OCC)Oc1nc(Cl)c(Cl)cc1Cl | -30% | -13% | ? | 0% | 32µM* | -13%
CCCCC/C=C\C/C=C\CCCCCCCCCC(=O)NCCc1ccc(O)c(O)c1 | . | . | . | . | -2% | .
CCOC(=O)N(c1ccccc1)P1(=S)OCCO1 | 7% | -5% | 0%[57.1 µM] | -3% | 79µM* | -1%
CCCCn1c(NS(=O)(=O)c2ccccc2)c(C(=O)OCC)c2nc3ccccc3nc21 | 22µM* | -17% | -6% | 11% | 45µM* | 3%
Cc1c(C=O)c2ccccc2n1Cc1ccccc1 | -11% | -14% | 0% | 5% | -1% | 12%
CC1(C)C(=O)[C@@H]2OC2[C@@]2(C)C1CC(O)[C@]1(C)C2CC[C@@]2(C)C(c3ccoc3)OC(=O)C3OC312 (stereo not given in full) | . | . | . | . | 2% | .
COc1ccc(/C=C2/C(=O)NC(=O)N(c3ccc(C)c(C)c3)C2=O)cc1CN1C(=O)c2ccccc2C1=O | -13% | ? | -3% | 11% | 50µM* | -1%
C=C1C(=O)O[C@@H]2C[C@@H](C)[C@H]3C=CC(=O)[C@]3(O)C[C@@H]12 | ? | -18% | 1% | 2% | -27% | -9%
Cc1c(NS(=O)(=O)c2ccccc2)ccc([N+](=O)[O-])c1Cl | -7% | -29% | 40µM* | -1% | -11% | -6%
O=C(O)Cc1cnc[nH]1 | -14% | -8% | 9% | 3% | 4% | -8%
N#CC(C#N)=Cc1ccc(O)c(O)c1 | -11% | 4% | -16% | -2% | 50µM* | -15%
COc1cc(/C=C2\C(=O)NC(=O)N(CCc3ccc(F)cc3)C2=O)ccc1O | -15% | -20% | -7% | 2% | ? | -5%
CC(CN)CC(=O)O (stereo not given) | . | . | . | . | 2% | .
COc1ccccc1N=Nc1ccc(N)c(C)c1 | -4% | ? | -4% | 7% | 0% | 5%
SMILES | USP1-UAF1 inh | EPAC1 antag | EPAC2 antag | EPAC2 ag | VDR inhibitor | EPAC1 agonist
Cn1cc(C=C2C(=O)NC(=O)NC2=O)c2ccccc21 | 28µM* | -29% | 43% | ? | -7% | 13%
Oc1cccc[c]1[Hg][Cl] | . | . | . | . | 5µM* | .
ClC1=C(Cl)C(Cl)(C2(Cl)C(Cl)=C(Cl)C(Cl)=C2Cl)C(Cl)=C1Cl | . | . | . | . | 3.2µM* | .
O=C(O)[C@@H]1CSC(c2cccnc2)N1 (stereo not given in full) | . | . | . | . | -9% | .
C[C@@H]1OC(=O)[C@H]2C[C@H]3CCCC[C@@H]3[C@@H](/C=C/[C@H]3CCC[C@H](C)N3C)[C@@H]12 | . | . | . | . | -10% | .
CCOc1ccc(N2C(=O)/C(=C/c3ccco3)C(=O)NC2=S)cc1 | 22µM* | 11µM* | ? | 3% | 79µM* | -3%
CCN(CCCl)Cc1ccccc1Br | -23% | 0% | 4% | 0% | 8% | -26%
COc1ccccc1CNC(=O)CCC1N=C2c3ccccc3N=C(SCc3cccc(Cl)c3)N2C1=O (stereo not given) | ? | . | . | . | -14% | .
C=C1C(=O)OC2CC3(C)OC3CCC(C)=CC(OC(C)=O)C12 (stereo not given) | -18% | 2% | 6% | 1% | 71µM* | -3%
CN(c1ccc(O)cc1)c1ccc([N+](=O)[O-])c2nonc12 | -16% | -17% | -23% | 0% | . | 3%
CSc1ncc(/C=C2/C(=O)NC(=O)N(c3ccc(C)cc3)C2=O)cn1 | -12% | -11% | -1% | 8% | 40µM* | -4%
COc1ccc(/C=C/c2nc(-c3ccccc3O)n(-c3ccccc3)n2)cc1OC | ? | . | . | . | 12% | .
CN1C(=O)C(=Cc2ccc(N3CCCCCC3)o2)C(=O)N(C)C1=S | 25µM* | -5% | -1% | ? | 19% | 11%
CCOC(=O)C(SP(=S)(OC)OC)c1ccccc1 (stereo not given) | . | . | . | . | 3.5µM* | .
CCCCCCCCCCCCCCCCOC[C@@H](O)COP(=O)([O-])OCC[N+](C)(C)C | . | . | . | . | 5% | .
CCCC[N+]12C3CC(C(CC)[C@H]1O)[C@@H]1C(O)C4(C[C@@H]12)c1ccccc1N(C)C34 (stereo not given in full) | . | . | . | . | 1% | .
Cc1cc(C=C2C(=O)NC(=S)NC2=O)c(C)n1-c1ccc2c(c1)OCO2 | -13% | 56µM* | -5% | -1% | 71µM* | -6%
CC[C@]1(O)CC(O[C@@H]2CC(N(C)C)C(O)C(C)O2)c2c(cc3c(c2O)C(=O)c2c(O)cccc2C3=O)C1C(=O)OC (stereo not given in full) | . | . | . | . | 32µM* | .

Screening data from PubChem BioAssay.
